Bioassay records (PubChem)
D2 antag = HTS Assay for Allosteric Antagonists of the Human D2 Dopamine Receptor: Primary Screen for Antagonists | actives 2% (n = 340,000) | HEK293 TREx D2 cells, calcium flux, dopamine EC80 | inhibition, % at 10 µM | D(2) dopamine receptor (Homo sapiens), P14416 | AID 485344, 2010; in the data active means inhibition above about 30%; inactive means below that, where a call was filed; further: 0% is about no effect
Target sequence (P14416 whole entry, looked up): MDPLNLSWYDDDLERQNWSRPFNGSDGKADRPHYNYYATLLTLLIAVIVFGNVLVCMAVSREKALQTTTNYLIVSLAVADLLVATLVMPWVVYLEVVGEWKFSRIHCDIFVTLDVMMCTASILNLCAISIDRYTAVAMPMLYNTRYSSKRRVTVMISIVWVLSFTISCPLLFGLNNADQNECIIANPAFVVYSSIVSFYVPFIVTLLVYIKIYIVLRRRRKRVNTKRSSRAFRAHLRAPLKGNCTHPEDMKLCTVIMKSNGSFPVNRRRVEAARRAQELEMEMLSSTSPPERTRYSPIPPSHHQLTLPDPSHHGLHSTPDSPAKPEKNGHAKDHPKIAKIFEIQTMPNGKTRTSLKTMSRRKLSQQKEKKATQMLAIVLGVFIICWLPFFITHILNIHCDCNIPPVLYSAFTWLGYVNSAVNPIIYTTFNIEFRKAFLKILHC
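Tetracycline-induced HEK293 TREx cells expressing D2 receptor forced-coupled to calcium signalling, loaded with no-wash calcium dye. Compounds added and calcium flux read 180 s, then dopamine added at EC80 and read a further 180 s.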
D2 ag-1 = HTS Assay for Allosteric Agonists of the Human D2 Dopamine Receptor: Primary Screen for Agonists; HEK293 T-REx D2 cells, calcium flux agonist mode; activation, % at 2 µM; actives 0.53% (n = 340,000); AID 485358, 2010;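 active means activation over 3 SD above normal in the single-dose calcium agonist read, cut at about 30% in these data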; further: 0% is about no effect
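Tetracycline-induced HEK293 Trex cells with D2 receptor force-coupled to calcium signaling, plated overnight at 30 C and loaded with no-wash calcium dye. Calcium flux read kinetically for 180 s after compound addition; responses flag agonists.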
D2 PAM-1 = Beta-Arrestin HTS for Positive Allosteric Modulators of the Human D2 Dopamine Receptor: Potentiators. D(2) dopamine receptor (Homo sapiens), P14416. actives 0.23% (n = 360,000). AID 624464, 2012. DiscoveRx D2 beta-arrestin cells, luminescence, 90 min; 100% = 57 uM dopamine signal. potentiation, % (no concentration beside the values); in the data active means potentiation above about 50%; inconclusive means mostly about 30% to 49%
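PathHunter beta-arrestin assay in DiscoveRx D2 cells. Compounds were added with an EC20 of dopamine (50 nM final) for 90 min at 37 deg C. Luminescence was read 1 h after detection reagent, with 57 uM dopamine as the EC100 control.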
D2 ag-2 = Beta-Arrestin HTS for Positive Allosteric Modulators of the Human D2 Dopamine Receptor: Agonists; DiscoveRx PathHunter D2 beta-arrestin, luminescence, 90 min; 100% = 57 uM dopamine signal; actives 0.084% (n = 360,000); D(2) dopamine receptor (Homo sapiens), P14416; activation, % (no concentration beside the values); AID 624465, 2012; in the data active means activation above about 40%; inconclusive means between about 15% and that limit
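DiscoveRx PathHunter D2 beta-arrestin cells (2,100/well) attached overnight, then compound-stimulated 90 min at 37 C in HBSS/10 mM HEPES/0.1% Tween-20 buffer; beta-galactosidase complementation read by luminescence after 1 h at ambient temperature. Dopamine 57 uM final (EC100) as control.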
D2 PAM-2 = HTS Assay for Positive Allosteric Modulators of the Human D2 Dopamine Receptor: Primary Screen for Potentiators; HEK293 T-REx D2, calcium flux, EC20 dopamine potentiation; potentiation, % at 10 µM; actives 0.34% (n = 340,000);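 active means potentiation over 3 SD above the plate norm, cut at about 30% in these data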; further: 0% is about no effect
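Cells plated with tetracycline inducer and held overnight at 30 C; calcium dye loaded 30–90 min at room temperature; baseline taken, compound added and read 180 s; EC20 dopamine then added and read 180 s.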
Numbers without * were called inactive; ? = inconclusive; . = not tested or not shown; ! = a repeat was not active. Most compounds without a hit are left out; they make up all but 2.4% or so of the library.

SMILES | D2 antag | D2 ag-1 | D2 PAM-1 | D2 ag-2 | D2 PAM-2
CCOc1ccc(-n2c(=O)c3sc4ccccc4c3n(Cc3ccc(F)cc3)c2=O)cc1 | . | 0 | . | . | 17
C=CCN(c1ccccc1)S(=O)(=O)c1cccc(C(=O)NCC(c2ccc(OC)cc2)N2CCCCC2)c1 (configuration not stated) | 55* | 1 | -32 | -5 | -27
Cc1ccc(C)c(CSc2nnc3[nH]c(=O)cc(C)n23)c1 | . | 0 | . | . | 15
O=C(COC(=O)/C=C/c1ccc(OC(F)F)cc1)NC1CCCC1 | 32* | 0 | -16 | -3 | 8
Cc1ccc(C(=O)O/N=C(\N)c2ccc(Br)cc2)cc1C | -8 | -2 | ? | 10 | -10
COc1cc(NC(=O)C2CCC(CNc3c(N4CCC(C)CC4)c(=O)c3=O)CC2)cc(OC)c1 (configuration not stated) | 16 | 0 | -7 | -2 | 30*
CC(C)C(NC(=O)c1ccccc1)C(=O)NCc1ccccn1 (configuration not stated) | 61* | 1 | 2 | 0 | -10
CC(CNC(=O)Cc1ccc(NC(=O)N2CCSc3ncccc32)cc1)c1ccccc1 (configuration not stated) | . | 0 | . | . | -2
COc1ccc(C2C(=O)N(C3CCC(C)CC3)CC(=O)N2CCC2=CCCCC2)cc1OC (configuration not stated) | . | 1 | . | . | 6
COc1cc2nc(CN3CCN(S(=O)(=O)c4ccccc4[N+](=O)[O-])CC3)[nH]c(=O)c2cc1OC | . | . | -9 | 0 | .
COc1ccc(/C(N)=N/OC(=O)c2ccc(C)c([N+](=O)[O-])c2)cc1 | 0 | 0 | 132* | ? | -1
CC1(C)CC(=O)C(C(C2=C(O)CC(C)(C)CC2=O)c2ccc([N+](=O)[O-])cc2)C(=O)C1 (configuration not stated) | 33* | 0 | -8 | 0 | 3
CSCCC(NC(=O)c1ccco1)C(=O)N1CCN(C(c2ccccc2)c2ccccc2)CC1 (configuration not stated) | 34* | -1 | -8 | -1 | 11
Cc1ccccc1NC(=O)c1sc(Cl)nc1-c1ccccc1 | 31* | 0 | 8 | -2 | -1
CC(C)(C)c1ccc(C(=O)NNc2ncnc3c2cnn3-c2ccccc2)cc1 | . | -1 | . | . | 20
Brc1ccc(-c2cn3c(n2)CCc2ccc4cccnc4c2-3)cc1 | -6 | -1 | -12 | 3 | 32*
O=C(c1cc([N+](=O)[O-])ccc1Cl)N1CCN(c2ccc([N+](=O)[O-])cc2)CC1 | 41* | 0 | 7 | 8 | 7
COc1ccc(C(C(=O)NC(C)(C)C)N(CCc2ccc(OC)c(OC)c2)C(=O)CCC(=O)Nc2cc(C)on2)cc1 (configuration not stated) | 35* | 1 | -3 | -5 | .
C/C=C(\C)C(=O)OC1[C@H](OC(C)=O)C2(CO)C(CC1(C)C)C1=CCC3C4(C)CCC(O[C@@H]5O[C@H](C(=O)O)[C@@H](O[C@@H]6O[C@H](CO)[C@@H](O)[C@H](O)[C@H]6O)[C@H](O)[C@H]5O[C@H]5O[C@H](CO)[C@@H](O)[C@H](O)[C@H]5O)[C@](C)(CO)C4CCC3(C)[C@]1(C)C[C@H]2O (some centres not stated) | . | . | -63 | 41* | .
C/C(=N\OCc1cccc(C(=O)O)c1)c1ccc(Cl)cc1 | 56* | 0 | 0 | -1 | 8
Cc1cccc(-n2c(CNC(=O)c3ccc(S(=O)(=O)N4CCCC4)cc3)n[nH]c2=S)c1 | 12 | -1 | -8 | -2 | -1
COc1ccc(CCn2nc(C)c([N+](=O)[O-])c2C)cc1 | 32* | -1 | -6 | 2 | -16
CC(C)NC(=O)CN(Cc1ccc2c(c1)OCO2)C(=O)CCC(=O)Nc1ccccn1 | 43* | 0 | 1 | -1 | 9
CCCn1c(CCC(=O)Nc2cc(Cl)c(OC)cc2OC)nc2cccnc21 | . | -1 | . | . | 2
CN(C)S(=O)(=O)N(CC(=O)NCCSCc1ccccc1)c1ccccc1 | -1 | 0 | -5 | 7 | 85*!
SMILES | D2 antag | D2 ag-1 | D2 PAM-1 | D2 ag-2 | D2 PAM-2
Brc1ccccc1OCCCCCN1CCOCC1 | 36* | 0 | -25 | 1 | -15
CN(C)S(=O)(=O)c1ccc(NC(=O)CN2CCC(Cc3ccccc3)CC2)cc1 | -1 | 2 | -3 | -2 | -6
COc1ccccc1CNC(=O)C1CCN(S(=O)(=O)c2ccc(N3CCCC3=O)cc2)CC1 | 37* | 1 | 0 | -1 | 5
CCN(CC)c1ccc(NC(=O)CN2CCN(c3ccccc3OC)CC2)cc1 | . | -6 | . | . | -7
COCCn1c(N)c(C#N)c2nc3ccccc3nc21 | 36* | 1 | -4 | 1 | -5
CC(O)CNCCCOc1cccc(C(F)(F)F)c1 (configuration not stated) | 34* | -1 | -17 | -1 | -26
Cc1cc(-c2cc(C(=O)Nc3ccccc3)on2)nc(NCC2CC2)n1 | . | . | -4 | 2 | .
CC1CCC(C(C)C)C(OC(=O)COC(=O)c2ccc(=O)[nH]c2)C1 (configuration not stated) | 6 | 2 | -7 | 1 | 16
COc1cccc(CNC(=O)c2ccc(CS(=O)Cc3ccc(Cl)cc3)o2)c1 (configuration not stated) | . | . | . | . | -4
O=C1/C(=C/c2ccc(Cl)cc2)SC(=S)N1CCC(=O)N1CCCCC1CCO (configuration not stated) | 31* | 0 | -12 | 4 | 8
CN(CC(=O)Nc1ccc(C#N)cc1)Cc1ccc(Cl)c(Cl)c1 | -18 | 0 | -7 | -1 | -7
C=C1CCN([C@@H](C)C(=O)OCc2cccc(C)c2)S(=O)(=O)c2ccccc21 | 31* | 1 | 1 | 4 | 12
CCc1cc2c(cc3c(=O)n(CC(=O)NC4CCCCC4)nc(CC)n32)s1 | . | . | . | . | -5
O=C(CCCCCn1c(=O)[nH]c2ccsc2c1=O)N1CCCCC1 | 9 | -1 | -7 | -3 | 6
CCC(C)c1ccccc1OCCCNC1CCCC1 (configuration not stated) | 78* | 2 | -8 | -7 | -26
CCNC(=O)C1CCCN(c2nn3cc(-c4ccc(C)cc4)nc3s2)C1 (configuration not stated) | . | 1 | . | . | -11
Cc1ccc(C)c(N2CCN(c3c(CN4CCCC4)c(=O)oc4ccccc34)CC2)c1 | . | -2 | . | . | 2
O=C(Nc1ccc(Br)cc1F)c1cc(S(=O)(=O)NC2CCCC2)ccc1F | . | 0 | . | . | .
O=CC1=C(N2CCOCC2)/C(=C\c2ccccc2)CC1 | 7 | 0 | -3 | -3 | 33*
O=C(Cn1ncc2c3ccccc3n(Cc3cccc(Cl)c3)c2c1=O)NCCCN1CCCCC1 | . | 2 | . | . | -1
CCc1nc2ccc(C(=O)N3CCN(C(=O)c4ccco4)CC3)cn2c1N(CC)CCOC | . | . | 7 | 5 | .
CCOc1ccc(/C=N/OCC(=O)NCc2ccc3c(c2)OCO3)cc1OC | 32* | -1 | -18 | 1 | -8
Cc1cc(=O)n2[nH]c(C)c(-c3ccccc3)c2n1 | 6 | 3 | -36 | -4 | -16
COC1=C/C(=C/c2c(O)c(C#N)c3ccccn23)C=CC1=O | 33* | 2 | -7 | -2 | -3
CC1CCN(C(=O)c2cc(-c3ccc4c(c3)OCO4)on2)CC1 | -16 | -2 | -5 | 0 | 36*
